{"source": "PubChem BioAssay (NCI)", "note": "Several values for one entry are separate records, joined by “and”; a condition that tells them apart may be missing. Equal entries are not always repeated. Compounds without any hit were thinned out: in the full panel of roughly 83,000, 20% have a hit.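 Single-concentration screen, 48 h exposure, 96-well plates. Endpoint: percent growth. Below 10 = active.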 Activity calls are given as the source filed them.", "data": [{"test_system": "TK-10 renal", "experiment": "NCI-60 one-dose screen, 48 h (100 = growth as untreated, 0 = no growth, -100 = all killed)", "conditions": "1 µM", "method": "(§1) Growth inhibition of the TK-10 human tumor cell line is measured as a screen for anti-cancer activity. Cells are grown in 96 well plates and exposed to the test compound for 48 hours. Compounds are tested at a single concentration, which is 10^-5 M for most compounds. The reported endpoint is percent growth (GI% or GIPRCNT), where numbers from 0 - 100% represent growth inhibition, and numbers from -100% - 0 represent cell death. For example, a value of 40 represents 60% growth inhibition. A value of 0 means no net growth occurred over the course of the experiment. A value of -40 indicates 40% of cells at the beginning of the experiment died by the end of the experiment. A value of -100 means all cells are dead at the end of the experiment.\n(§2) NCI-60 Human Tumor Cell Lines Screen was performed using the standard one-dose NCI protocol, which is described in more detail at https://dtp.cancer.gov/discovery_development/nci-60/default.htm.\n(§3) Compounds with GIPRCNT values below 10 were considered active. Activity score was based on GIPRCNT using the following formula: […]\n(§4) Score is 0 for GIPRCNT values of 100 or above, 50 for GIPRCNT values of 0, and 100 for GIPRCNT values of -100.", "values": [{"smiles": "CNC(=O)c1cc(Oc2ccc(CC(=O)Nc3cc(C(C)(C)C)nn3C)cc2)ccn1", "growth": "95.2% (inactive)"}]}, {"test_system": "TK-10 renal", "experiment": "NCI-60 one-dose screen, 48 h (100 = growth as untreated, 0 = no growth, -100 = all killed)", "conditions": "10 µM", "method": "as §1, §2, §3, §4", "values": [{"smiles": "CNC(=O)c1cc(Oc2ccc(CC(=O)Nc3cc(C(C)(C)C)nn3C)cc2)ccn1", "growth": "80.4% (inactive)"}]}, {"test_system": "TK-10 renal", "experiment": "NCI-60 one-dose screen, 48 h (100 = growth as untreated, 0 = no growth, -100 = all killed)", "conditions": "10 µM unless noted", "method": "as §1, §2, §3, §4", "values": [{"smiles": "O=C1NC(N/N=C\\c2ccccc2)=N/C1=C/c1ccccc1", "growth": "-49.7% [100 µM] (active) and -77.5% [100 µM] (active)"}, {"smiles": "CCN(CC)CCc1nc(-c2ccccc2)no1", "growth": "85.1% (inactive) and 107% (inactive)"}, {"smiles": "CCOc1ccc(Nc2c3ccccc3nc3ccccc23)cc1", "growth": "93.3% (inactive) and 35.1% (inactive) and 32.7% (inactive)"}, {"smiles": "CN(C)c1ccc2nc3ccc(N)cc3[n+](-c3ccccc3)c2c1", "growth": "20.6% (inactive)"}, {"smiles": "CCOc1ccc2nc3cc(N)ccc3c(N)c2c1", "growth": "117% (inactive) and 122% (inactive)"}, {"smiles": "O=C(O)COc1cc(-c2ccccc2F)nc2cc3c(cc12)OCO3", "growth": "113% [100 µM] (inactive) and 102% [100 µM] (inactive)"}, {"smiles": "CC(=N\\N=C\\c1ccccn1)/C(C)=N/N=C/c1ccccn1", "growth": "108% [100 µM] (inactive) and 118% [100 µM] (inactive)"}, {"smiles": "N#Cc1n[nH]n(-c2ccccc2)c1=O", "growth": "115% [100 µM] (inactive) and 107% [100 µM] (inactive)"}, {"smiles": "Cc1cccc(/C=C\\C(=O)c2ccccc2)c1", "growth": "86.9% (inactive) and 96.3% (inactive)"}, {"smiles": "CCc1c(CC(=O)O)c2cc(C)ccc2n1Cc1ccc(Cl)cc1", "growth": "99.7% (inactive) and 262% (inactive)"}, {"smiles": "C=C1C(=O)O[C@H]2C[C@@]3(C)[C@H](O)CCC(=C)[C@@H]3[C@@H](OC(C)=O)[C@H]12", "growth": "-98% [100 µM] (active) and -95.5% [100 µM] (active)"}, {"smiles": "O=Nc1ccc(O)cc1", "growth": "107% (inactive) and 105% (inactive)"}, {"smiles": "C/C(=N\\NC(=O)c1ccncc1)c1ccccc1O", "growth": "34.7% (inactive) and 37.4% (inactive)"}, {"smiles": "CCN(CC)CCNc1cc(-c2cccc(OC(F)(F)F)c2)nc2ccc(N3CCCC3)cc12", "growth": "74.5% (inactive) and 19.1% (inactive) and 40.1% (inactive)"}, {"smiles": "C=C(CCC(C(=O)O)C1CCC2(C)C3=C(CCC12C)C1(C)CCC(O)C(C)(C)C1CC3)C(C)C", "note": "(stereo not given)", "growth": "-54.9% [100 µM] (active) and -100% [100 µM] (active)"}, {"smiles": "Cc1cc(=O)[nH]c(O)c1C#N", "growth": "103% (inactive) and 92.9% (inactive)"}, {"smiles": "COC(=O)C(Cc1nc2ccccc2[nH]c1=O)C(=O)C(=O)Nc1cc(C(F)(F)F)ccc1Cl", "note": "(stereo not given)", "growth": "-90.1% [100 µM] (active) and 0.262% [100 µM] (active)"}, {"smiles": "CCN(CC)CCC(CNc1c2ccc([N+](=O)[O-])cc2nc2cc(OC)c(OC)cc12)c1ccccc1", "note": "(stereo not given)", "growth": "-4.61% (active) and -89.9% (active)"}, {"smiles": "CC1CC(=O)N(N(C)C)C(C#N)(C#N)C1(C#N)C#N", "note": "(stereo not given)", "growth": "-97.2% [100 µM] (active) and -90.4% [100 µM] (active)"}, {"smiles": "O=C1OC(Oc2ccc(Br)cc2)(c2ccccc2)c2ccccc21", "note": "(stereo not given)", "growth": "89.4% (inactive) and 86.2% (inactive)"}, {"smiles": "COc1ccc2c(C)cc(N/N=C/c3ccc(C)s3)nc2c1", "growth": "-66.6% [100 µM] (active) and -100% [100 µM] (active)"}, {"smiles": "COc1ccc(OC)c(N(CN2C(=O)CCC2C(=O)O)C(C)=O)c1", "note": "(stereo not given)", "growth": "78.2% [100 µM] (inactive) and 103% [100 µM] (inactive)"}, {"smiles": "COC(=O)C(=O)C(C(=O)C(=O)Nc1ccc(Cl)c(Cl)c1)c1nc2ccc(C(=O)c3ccccc3)cc2[nH]c1=O", "note": "(stereo not given)", "growth": "89.4% [100 µM] (inactive) and 14.4% [100 µM] (inactive)"}, {"smiles": "CCOC(=O)C(C(=O)OCC)C(c1ccccc1)N1CCN(c2ccccc2)CC1", "note": "(stereo not given)", "growth": "98.1% (inactive) and 113% (inactive)"}, {"smiles": "COC(=O)C(C(=O)C(=O)NC1Nc2ccc(C)cc2S1)c1nc2ccc(Cl)cc2[nH]c1=O", "note": "(stereo not given)", "growth": "113% [100 µM] (inactive) and 71.4% [100 µM] (inactive)"}, {"smiles": "COC(=O)C(=O)C(C(=O)C(=O)Nc1ccccc1OC)c1nc2ccc([N+](=O)[O-])cc2[nH]c1=O", "note": "(stereo not given)", "growth": "121% [100 µM] (inactive) and 68% [100 µM] (inactive)"}, {"smiles": "Nc1ncnc2c1ncn2C1CC(O)C(CO)O1", "note": "(stereo not given)", "growth": "113% (inactive) and 109% (inactive)"}, {"smiles": "C[N+](C)(CCNC(=O)c1cccc2cc3ccccc3nc12)Cc1ccc([N+](=O)[O-])s1", "growth": "72% [25 µM] (inactive) and 30.2% [25 µM] (inactive)"}, {"smiles": "COc1ccc2c(=O)c(-c3cc4c(cc3OC)OCO4)coc2c1", "growth": "8.9% [100 µM] (active) and 12.1% [100 µM] (inactive)"}, {"smiles": "CC1=CC(=O)c2ccc(C)cc2C1=O", "growth": "-100% [100 µM] (active)"}, {"smiles": "COc1cc2c(c3c1c(=O)c1ccccc1n3C)C=C([N+](=O)[O-])C(C)(C)O2", "growth": "31.2% [100 µM] (inactive) and -98.1% [100 µM] (active)"}, {"smiles": "N#Cc1nc(C(F)(F)F)oc1N", "growth": "79% [100 µM] (inactive) and 98.6% [100 µM] (inactive)"}, {"smiles": "O=[N+]([O-])c1ccccc1N(S(=O)(=O)c1ccccc1)S(=O)(=O)c1ccccc1", "growth": "93.3% (inactive) and 97.1% (inactive)"}, {"smiles": "CN1CCN(c2ccc3nc(-c4c(N)c5c(F)cccc5[nH]c4=O)[nH]c3c2)CC1", "growth": "35.1% (inactive) and 45.8% (inactive)"}, {"smiles": "O=C(CCc1ccc(O)c(O)c1)c1ccc(O)c(O)c1O", "growth": "74.7% [100 µM] (inactive) and -88% [100 µM] (active)"}, {"smiles": "CCOC(=O)Nc1nc2ccccc2[nH]1", "growth": "111% (inactive) and 64.6% (inactive)"}, {"smiles": "NC(=S)NS(=O)(=O)c1ccc(N)cc1", "growth": "110% (inactive)"}]}, {"test_system": "TK-10 renal", "experiment": "NCI-60 one-dose screen, 48 h (100 = growth as untreated, 0 = no growth, -100 = all killed)", "conditions": "30 µM", "method": "as §1, §2, §3, §4", "values": [{"smiles": "CNC(=O)c1cc(Oc2ccc(CC(=O)Nc3cc(C(C)(C)C)nn3C)cc2)ccn1", "growth": "103% (inactive)"}]}]}
